Screens as filed in PubChem BioAssay.
This is a sample that favours compounds with a hit; in the whole collection about 1.3% have one here.
Mtb bLac sens – beta-lactam sensitization of Mtb H37Rv | inhibition, % at 25 µM | 0.27% of 330,000 active | M. tuberculosis H37Rv growth with meropenem, percent inhibition; call rule not given here;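 note: growth measured after seven days incubation then overnight dye step; 0% = bacteria only wells and 100% = bacteria with antibiotic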
ugtP null kill – compounds lethal to S. aureus RN4220 ugtP deletion mutant; AID 1259309; growth inhibition, % (test concentration not listed); OD600 growth, 16 h; 0.54% of 330,000 active; in the data active = growth inhibition above about 68%;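 note: plate controls were untreated wells for no effect and antibiotic for full effect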
MazEF act – MazEF (E. coli) toxin RNase activation; 0.32% of 350,000 active; FAM/BHQ RNA-DNA oligo cleavage fluorescence, 5 h; activation, % at 20 µM; P0AE70; in the data active = activation above about 50%
Target sequence (P0AE70 whole entry, looked up): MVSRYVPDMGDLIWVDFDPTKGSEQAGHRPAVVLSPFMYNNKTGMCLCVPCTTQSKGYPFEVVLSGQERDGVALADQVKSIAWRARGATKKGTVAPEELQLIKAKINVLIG
SARS 3CLpro inh – SARS-CoV 3CLpro protease inhibition; recombinant SARS-CoV 3CLpro, quenched FRET peptide cleavage; inhibition, % at 6 µM; 0.14% of 290,000 active; AID 1706; in the data active = inhibition above about 12%
CCHF vOTU inh – blocks the CCHF virus ovarian tumor domain protease. CCHFV vOTU protease, Pep-AMC fluorescence. inhibition, % at 11.5 µM. 0.55% of 370,000 active; in the data active = inhibition above about 30%; note: 0% = vehicle wells with enzyme and 100% = no enzyme wells
Sa RN4220 lethal – kills Staphylococcus aureus RN4220 | S. aureus RN4220 growth, OD600, 16 h | AID 1259311 | 0.33% of 330,000 active | inhibition, % (test concentration not listed); in the data active = inhibition above about 85%;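 note: plate controls were untreated cells for no effect and reference antibiotic for full effect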
Starred values were filed as active, the others as inactive; · = not tested or not shown; + = active, no number.

SMILES	Mtb bLac sens	ugtP null kill	MazEF act	SARS 3CLpro inh	CCHF vOTU inh	Sa RN4220 lethal
O=C(NN=Cc1ccc(Cl)cc1Cl)c1cccc(N2CCCC2=O)c1	·	-3	·	·	·	-1
COC(=O)N/N=C\c1ccc(-c2cc(Cl)c(Cl)cc2Cl)o1	4	·	55*	5	-8	·
O=C(NN=Cc1ccc([N+](=O)[O-])o1)c1cn(-c2ccccc2)nc1-c1ccc(F)cc1	·	98*	·	·	·	71
CCOc1ccc2nc(SCC(=O)N3CCCc4ccccc43)sc2c1	-7	85*	2	-2	4	5
COc1ccc2c(c1)OC(c1ccc3c(c1)OCO3)C(O)C2=O (configuration not stated)	·	-3	·	·	·	7
CCOC(=O)C1(Cc2cccc(Cl)c2)CCCN(C(=O)c2ccco2)C1 (configuration not stated)	6	4	-3	4	0	7
CCn1c(=O)c(C(=O)NNC(=O)c2cccc(Cl)c2)c(O)c2ccccc21	100	100*	7	1	-12	100*
O=C(O)COc1ccc(C=NO)cc1Br	·	-7	·	·	·	-2
Fc1ccc(NC(=S)Nc2ccc(F)c(Cl)c2)cc1Cl	92	97*	-1	-2	·	108*
Cc1ccc(NC2=C/C(=N\S(=O)(=O)c3cccs3)c3ccccc3C2=O)c(C)c1	100	-5	16	9	·	11
NC(N)=N/N=C/c1ccc(OCc2ccc(Cl)cc2)cc1	63	·	-6	-4	8	·
CCCOc1ccc2oc(=O)c3c(c2c1)CCCN3C(=O)CN1CCc2ccccc2C1	73	86*	5	-6	15	10
O=C1C2C(c3ccc(Cl)cc3)N3C(=O)N(c4cccc(F)c4)C(=O)[C@@]3(Cc3ccccc3)C2C(=O)N1C1CCCCC1 (some centres not stated)	·	-23	·	·	·	-1
CC1=Nc2ncnn2C(c2ccccc2)C1=NO (configuration not stated)	·	1	·	·	·	2
O=C(OCc1ccccc1)C(=C(O)c1ccccc1Br)c1ccc(-c2ccccc2)cn1	·	2	·	·	·	4
CCOC(=O)c1ccc(NC2=CC(=O)C(=O)c3ccccc32)cc1	100	-30	32	3	11	-11
O=C(Nc1ccc(Cl)c(Cl)c1)C1=Cc2ccccc2OC1	97	98*	7	2	2	86*
CCN(CC)CC(=O)NC1CCCc2c1cnn2-c1cc(F)cc(F)c1 (configuration not stated)	-3	·	2	1	3	·
O=[N+]([O-])c1ccc(C=Nc2cccc3ccccc23)s1	29	97*	4	2	·	98*
COc1ccc(N2CCN(C(=O)c3ccc(CS(=O)Cc4ccc(Cl)cc4)o3)CC2)cc1 (configuration not stated)	12	99*	-1	1	27	-8
CC(=NNC(=O)c1c(Br)c(C)nn1C)c1cccc(NC(=O)c2ccccc2F)c1	·	-8	·	·	·	5
CC(C)Oc1ccc(CCC(=O)NN=Cc2ccc3c(c2)OCO3)cc1	·	2	·	·	·	-2
O=C1C(=O)c2c(C(=O)c3ccccc3)coc2-c2ccccc21	0	86*	10	7	24	94*
O=C(CSc1nc2cc(Cl)c(Cl)cc2[nH]1)c1ccc2c(c1)OCO2	-5	-24	51*	1	5	0
CC1CCC(N(C)C(=O)CN2C(=O)NC(c3ccccc3)(c3ccccc3)C2=O)CC1 (configuration not stated)	·	·	-2	·	16	·
SMILES	Mtb bLac sens	ugtP null kill	MazEF act	SARS 3CLpro inh	CCHF vOTU inh	Sa RN4220 lethal
CN(C)c1ccc(/C=C2/C[N+](C)(C)C/C(=C/c3ccc(N(C)C)cc3)C2=O)cc1	·	·	-2	·	12	·
CC(=O)OCC1OC(CC=NOC(C)c2cn(C(CO)Cc3ccccc3)nn2)C=CC1OC(C)=O (configuration not stated)	·	13	·	·	·	9
CCCCn1c(NC(=O)c2ccco2)c(S(=O)(=O)c2ccc(C)cc2)c2nc3ccccc3nc21	·	-10	-12	1	-12	2
CCN(CC)c1nc2ccccc2n(Cc2cccc(OC)c2)c1=O	-11	91*	7	1	5	-6
O=C(Nc1nnc(-c2cccs2)o1)c1cccc(C(F)(F)F)c1	96	100*	-5	6	3	100*
CN(C)c1ccc(N/C=C/C(=O)c2ccc(F)cc2)cc1	35	-1	105*	2	·	7
O=C(O)C1Nc2c(Cl)cc(Cl)c(Cl)c2C2C=CCC12 (configuration not stated)	-1	2	9	1	-2	8
Cc1cc(/C=C2\C(=O)NC(=O)N(c3cccc(Br)c3)C2=O)c(C)n1C	-2	0	230*	0	11	-2
CNc1ccc(Br)cc(C(=O)/C=C/c2ccc(OC)cc2OC)c1=O	5	98*	-1	3	10	-7
Cc1ccc2c(c1)N(C)/C(=C/c1cccc[n+]1C)S2	4	101*	-17	0	-1	46
Oc1c(I)cc(Cl)c2cccnc12	98	100*	-8	-2	8	99*
Cc1noc(C)c1NC(=O)Nc1cccc2c1OC(CN(C)C(=O)Nc1ccc(C(F)(F)F)cc1)C(C)CN(C(C)CO)C2=O (configuration not stated)	·	-11	·	·	·	0
Cc1ccc(C(=NNc2nc3ccccc3s2)C2=C(O)c3ccccc3C2=O)cc1	·	3	·	·	·	6
CCn1nc([N+](=O)[O-])c(C(C#N)c2nc3cc(C(F)(F)F)ccc3s2)c(Cl)c1=O (configuration not stated)	10	92*	-3	4	27	99*
COc1ccc(Cn2c(=O)[nH]c3cc(C(=O)NCc4ccc5c(c4)OCO5)ccc3c2=O)cc1	-12	28	182*	4	-9	-8
Nc1c(C(=O)NC2CCCC2)sc2nc(-c3cccs3)ccc12	7	10	52*	3	-6	9
COc1ccc(CN(C)C(=O)c2ccc(NS(=O)(=O)c3ccc(F)cc3)cc2)c(OC)c1	7	90*	0	3	20	0
Cc1ccc(C(=O)NN=Cc2ccc([N+](=O)[O-])s2)cn1	·	88*	·	·	·	68
COc1ccc(CN(C)C(=O)c2ccc(NS(=O)(=O)c3ccccc3)cc2)c(OC)c1	-4	45	0	·	16	2
O=C(NN=C/C=C\c1cccc([N+](=O)[O-])c1)c1cccnc1	·	-2	·	·	·	2
NCCCCC(C(=O)N1CCNCC1)n1cc(C(N)CO)nn1 (configuration not stated)	·	-1	·	·	·	2
Nc1nnnn1CC(=O)NN=Cc1cc([N+](=O)[O-])ccc1O	·	81	·	·	·	93*
CCN(CC)c1ccc(NC2=C(Cl)C(=O)c3ccccc3C2=O)cc1	7	4	8	3	·	18
Cc1ccc(-c2csc3ncnc(N4CCN(S(=O)(=O)c5cccs5)CC4)c23)cc1	6	98*	-15	·	·	97*
CC1(C)OC2C(CO)OC(n3ccc(=O)[nH]c3=O)C2O1 (configuration not stated)	·	-2	·	·	·	4
NCCCCC(NC(=O)C1CCNCC1)c1nnc(C(N)Cc2ccc(O)cc2)o1 (configuration not stated)	·	2	·	·	·	5
